For 17 molecules, outcome and AC50 results are on record in PubChem BioAssay (EPA / NIEHS).

SMILES strings stand for the structures. Inconclusive results are not listed. Active and inactive are the calls of the source. The calls were made as follows, unless noted: active = hit-call score of the fitted dose curve at least 0.9, where 1 is the maximum; inactive = score below 0.9.

Read-out in assay [1]: Collagen I, COL1A1 (gene 1277)
Nature of the assay: BSK_MyoF_CollagenI: BioMAP Diversity Plus: MyoF Assay for Collagen I Biomarker Activity (AID 2284238). To be noted: primary human lung fibroblasts. The method in brief:
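Multiplexed primary human lung fibroblast system; Collagen I measured by ELISA at 24 h post-dose. Increases are referenced to DMSO.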

Read-out in assay [2]: Collagen III, COL3A1 (gene 1281)
Description: BSK_MyoF_CollagenIII: BioMAP Diversity Plus: MyoF Assay for Collagen III Biomarker Activity (AID 2284239). As to conditions: primary human lung fibroblasts. The method in brief:
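Compounds are added to primary human lung fibroblasts and left for 24 hours. Collagen III is then quantified by ELISA. Analysis takes DMSO as baseline and fits increases in signal.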

Read-out in assay [3]: Interleukin 17F (IL17F), IL17F (gene 112744)
Description: BSK_BT_xIL17F: BioMAP Diversity Plus: BT Assay for Interleukin 17F (IL17F) Biomarker Activity (AID 2284243). To be noted: primary human B cells with PBMC. The method, boiled down: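 Measures secreted IL-17F from a human B cell plus PBMC co-culture at 24 h post-dose by Luminex xMAP, with DMSO defining baseline activity.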

Read-out in assay [4]: Actin alpha 1 (ACTA1), ACTA1 (gene 58)
Nature of the assay: BSK_MyoF_ACTA1: BioMAP Diversity Plus: MyoF Assay for Actin alpha 1 (ACTA1) Biomarker Activity (AID 2284244). To be noted: primary human lung fibroblasts. The method, boiled down: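 Lung fibroblasts, human primary, 24 h compound exposure → a-SMA ELISA. Positive-direction fit vs DMSO control.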

Read-out in assay [5]: Interleukin 2 (IL2), IL2 (gene 3558)
Nature of the assay: BSK_BT_xIL2: BioMAP Diversity Plus: BT Assay for Interleukin 2 (IL2) Biomarker Activity (AID 2284245). As to conditions: primary human B cells with PBMC. The method in brief: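 B cell + PBMC co-culture (human primary), compound added, 24 h incubation; secreted IL-2 measured multiplexed on Luminex xMAP; gain-of-signal fit vs DMSO.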

Read-out in assay [6]: Basic fibroblast growth factor (bFGF), FGF2 (gene 2247)
Description: BSK_MyoF_bFGF: BioMAP Diversity Plus: MyoF Assay for Basic fibroblast growth factor (bFGF) Biomarker Activity (AID 2284246). To be noted: primary human lung fibroblasts. The method, boiled down: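 ELISA-measured bFGF level serves as the read-out, taken 24 h after chemical dosing of human lung fibroblasts. Values represent signal gain over the DMSO negative control.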

Read-out in assay [7]: Plasminogen activator inhibitor-1 (PAI1), SERPINE1 (gene 5054)
Nature of the assay: BSK_MyoF_PAI1: BioMAP Diversity Plus: MyoF Assay for Plasminogen activator inhibitor-1 (PAI1) Biomarker Activity (AID 2284256).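 Also: PAI-1 protein level measured by ELISA in fibroblast cultures; PAI-1 read 24 h after compound addition.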 As to conditions: primary human lung fibroblasts. The method, boiled down:
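Activity reflects increased PAI-1, determined by ELISA and compared with DMSO, in human lung fibroblasts treated for 24 h.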

Read-out in assay [8]: Interleukin-8 (IL8), CXCL8 (gene 3576)
Nature of the assay: BSK_MyoF_IL8: BioMAP Diversity Plus: MyoF Assay for Interleukin-8 (IL8) Biomarker Activity (AID 2284261). To be noted: primary human lung fibroblasts. The method, boiled down:
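In this multiplexed primary-cell system, fibroblasts from human lung are treated with chemicals, and IL-8 is detected by ELISA at 24 h, with DMSO serving as the negative reference.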

Read-out in a further assay: Decorin, DCN (gene 1634)
Nature of the assay: BSK_MyoF_Decorin: BioMAP Diversity Plus: MyoF Assay for Decorin Biomarker Activity (AID 2284265). To be noted: primary human lung fibroblasts. The method in brief: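 Lung fibroblast cultures, 24 h chemical exposure. Decorin by ELISA, positive fitting direction, DMSO baseline.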

Assay [9] in a line: BSK_MyoF_SRB: Viability Assessment in the BioMAP Diversity Plus: MyoF Assay (AID 2284267).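 Also: total protein by SRB absorbance in parallel cultures as cytotoxicity measure.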 As to conditions: primary human lung fibroblasts. The method in brief: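 Read-out is SRB absorbance at 560 nm, reflecting total protein in parallel lung fibroblast cultures harvested 24 h after compound addition. Cells were TCA-fixed (10%) and stained with 0.1% SRB; activity is referenced to DMSO.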

Read-out in assay [10]: TIMP metallopeptidase inhibitor 1 (TIMP1), TIMP1 (gene 7076)
Nature of the assay: BSK_MyoF_TIMP1: BioMAP Diversity Plus: MyoF Assay for TIMP metallopeptidase inhibitor 1 (TIMP1) Biomarker Activity (AID 2284269). To be noted: primary human lung fibroblasts. The method in brief:
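TIMP-1 levels were determined by ELISA in human lung fibroblasts treated for 24 h. DMSO served as negative control and baseline for upward curve fitting.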

Assay [11] concerns the target Estrogen receptor (Homo sapiens) (UniProt P03372). Description: ATG_ERa_TRANS: Attagene TRANS-FACTORIAL HepG2 Assay for human Estrogen Receptor alpha (ERa) (AID 2282970; active = hit-call score of the fitted dose curve at least 0.9, where 1 is the maximum). As to conditions: HepG2 Attagene TRANS ERa GAL4 reporter, mRNA. The method, boiled down:
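Transactivation via ERa-Gal4 chimera in HepG2; 24 hour incubation; reporter mRNA detected by fluorescence RT-PCR and capillary electrophoresis.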

Assay [12] is described as follows: ATG_PPRE_CIS: Attagene CIS-FACTORIAL HepG2 Assay for human Peroxisome Proliferator-activated Response Element (PPRE) (AID 2282958). As to conditions: HepG2 PPRE cis-element reporter, Attagene transcription factor profiling; actives raise or lower the signal. The method, boiled down:
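Measured endpoint: PPRE-controlled reporter mRNA, detected by RT-PCR and capillary electrophoresis fluorescence, from transiently transfected HepG2 cells 24 h after dosing. Curves fitted in both directions using DMSO baseline.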

Assay [13] concerns the target Retinoic acid receptor alpha (Homo sapiens) (UniProt P10276). Description: ATG_RARa_TRANS: Attagene TRANS-FACTORIAL HepG2 Assay for human Retinoic Acid Receptor alpha (RARa) (AID 2283005; active = hit-call score of the fitted dose curve at least 0.9, where 1 is the maximum). The method in brief:
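HepG2 cells transiently transfected with multiple reporter units expressing chimeric RARα-GAL4 fusion, with GAL4-UAS-driven reporters. After 24 h compound exposure, reporter mRNA induction quantified by RT-PCR and capillary electrophoresis with fluorescent labeling; gain-of-signal fitted relative to DMSO control.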

The target in assay [14] is human Phosphodiesterase 10 (PDE10), PDE10A (gene 10846) (UniProt Q9Y233). Nature of the assay: NVS_ENZ_hPDE10: NovaScreen (NVS) Enzymatic Assay for human Phosphodiesterase 10 (PDE10) (AID 2283195; active = hit-call score of the fitted dose curve at least 0.9, where 1 is the maximum). The method, boiled down: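 Fluorescence/mobility-shift readout of PDE10A enzyme activity, taken 1 h post-dosing. Primary screen in duplicate at 25 uM; actives (e.g. ≥30% inhibition) retested as singleton concentration-response, top concentration 50 uM.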
human Phosphodiesterase 10 (PDE10), PDE10A (gene 10846), sequence (Q9Y233 whole entry, looked up): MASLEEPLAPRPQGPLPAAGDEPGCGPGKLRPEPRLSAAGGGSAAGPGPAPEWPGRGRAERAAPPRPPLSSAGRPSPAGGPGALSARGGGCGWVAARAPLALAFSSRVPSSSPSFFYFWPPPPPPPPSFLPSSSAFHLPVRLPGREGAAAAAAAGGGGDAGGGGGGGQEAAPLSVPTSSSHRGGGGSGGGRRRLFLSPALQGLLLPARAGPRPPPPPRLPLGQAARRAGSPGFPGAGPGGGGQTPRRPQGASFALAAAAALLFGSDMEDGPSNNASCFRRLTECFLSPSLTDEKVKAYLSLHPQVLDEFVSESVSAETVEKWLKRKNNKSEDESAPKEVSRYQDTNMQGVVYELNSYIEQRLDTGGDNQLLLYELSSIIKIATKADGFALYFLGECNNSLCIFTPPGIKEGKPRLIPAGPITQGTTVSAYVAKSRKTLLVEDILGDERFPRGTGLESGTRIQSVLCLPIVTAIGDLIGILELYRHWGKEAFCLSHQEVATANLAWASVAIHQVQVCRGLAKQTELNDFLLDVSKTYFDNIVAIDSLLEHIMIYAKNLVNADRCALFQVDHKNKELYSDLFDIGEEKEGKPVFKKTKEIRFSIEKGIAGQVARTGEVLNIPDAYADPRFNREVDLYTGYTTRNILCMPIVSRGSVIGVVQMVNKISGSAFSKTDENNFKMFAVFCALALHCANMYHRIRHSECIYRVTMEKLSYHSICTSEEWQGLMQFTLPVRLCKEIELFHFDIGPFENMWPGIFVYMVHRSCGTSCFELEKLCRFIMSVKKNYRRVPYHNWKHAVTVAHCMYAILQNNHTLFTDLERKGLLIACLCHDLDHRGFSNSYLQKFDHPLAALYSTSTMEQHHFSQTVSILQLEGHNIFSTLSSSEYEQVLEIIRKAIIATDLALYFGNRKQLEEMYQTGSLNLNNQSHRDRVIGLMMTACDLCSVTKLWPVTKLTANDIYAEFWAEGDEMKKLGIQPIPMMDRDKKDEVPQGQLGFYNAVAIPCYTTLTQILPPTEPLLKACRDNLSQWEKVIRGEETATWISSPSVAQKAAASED

The target of assay [15] is Bile acid receptor (Homo sapiens) (UniProt Q96RI1). Description: OT_FXR_FXRSRC1_1440: Odyssey Thera (OT) 24-hour HEK293T Protein-Complementation Assay for Farnesoid X receptor/SRC-1 Co-activator (AID 2283384; active = hit-call score of the fitted dose curve at least 0.9, where 1 is the maximum). The method, boiled down: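 Compounds are applied to human kidney HEK293T cells expressing bait and prey fused to reporter protein fragments; after 24 h, reconstituted reporter fluorescence is measured. Activity is fitted as signal gain over DMSO.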
Bile acid receptor (Homo sapiens), sequence (Q96RI1 whole entry, looked up, the tested form may be a part): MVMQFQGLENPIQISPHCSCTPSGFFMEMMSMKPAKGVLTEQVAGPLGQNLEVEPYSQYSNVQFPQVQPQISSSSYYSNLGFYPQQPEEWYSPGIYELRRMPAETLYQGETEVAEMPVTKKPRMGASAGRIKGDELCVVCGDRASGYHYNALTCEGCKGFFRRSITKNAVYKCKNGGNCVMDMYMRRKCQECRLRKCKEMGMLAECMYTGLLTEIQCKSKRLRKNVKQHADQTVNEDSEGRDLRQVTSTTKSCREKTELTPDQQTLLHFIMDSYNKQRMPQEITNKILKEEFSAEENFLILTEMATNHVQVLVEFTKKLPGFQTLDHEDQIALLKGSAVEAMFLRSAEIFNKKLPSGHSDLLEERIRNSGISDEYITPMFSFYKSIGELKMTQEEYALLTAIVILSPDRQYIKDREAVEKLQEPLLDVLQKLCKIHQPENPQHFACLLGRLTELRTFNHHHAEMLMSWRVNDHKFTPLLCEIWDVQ

The nature of assay [16]: CCTE_Deisenroth_AIME_384WELL_CTox_Active: Cytotoxicity Assessment (CTOX) in CCTE's 384-well Estrogen Receptor Transactivation Assay with AIME metabolic competence (metabolism positive), Deisenroth Lab (AID 2284037; active = hit-call score of the fitted dose curve at least 0.9, where 1 is the maximum;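 also: chemicals first conditioned 2 h by alginate-bound induced rat liver S9 before cells; activity means signal loss indicating cell death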). The method, boiled down: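 VM7Luc4E2 breast cells received medium pre-incubated 2 h with chemical over alginate microspheres holding induced male Sprague Dawley rat liver S9; viability read 24 h later by protease-substrate fluorescence. Loss of signal, bidirectional fit, 0.002–200 uM.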

In a further assay the test system is SERPINA7 (gene 6906). Description: CCTE_GLTED_hTBG: CCTE's human Thyroxine-binding Globulin (TBG) Inhibition Assay, Great Lakes Toxicology and Ecology Division (GLTED) Lab (AID 2284343; active = hit-call score of the fitted dose curve at least 0.9, where 1 is the maximum;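 also: active chemicals lower fluorescence versus DMSO baseline by displacing probe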). The method in brief:
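hTBG + test chem, 2 h; ANSA probe displacement; fluorescence readout ex380/em475; DMSO = neg ctrl/baseline; cell-free.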

A further assay concerns TTR (gene 7276). Description: CCTE_GLTED_hTTR_0.125uM: CCTE's human Transthyretin (hTTR) Inhibition Assay, with 0.125uM TTR, Great Lakes Toxicology and Ecology Division (GLTED) Lab (AID 2284431).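 Also: hits lower the fluorescence signal relative to DMSO baseline.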 The method in brief:
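Probe-displacement format: chemicals competing for the T4 site release ANSA from 0.125uM TTR during a 2 h incubation, measured by fluorescence at 380 excitation and 475 emission.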

Retinoic acid receptor alpha (Homo sapiens), sequence (P10276 whole entry, looked up, the tested form may be a part): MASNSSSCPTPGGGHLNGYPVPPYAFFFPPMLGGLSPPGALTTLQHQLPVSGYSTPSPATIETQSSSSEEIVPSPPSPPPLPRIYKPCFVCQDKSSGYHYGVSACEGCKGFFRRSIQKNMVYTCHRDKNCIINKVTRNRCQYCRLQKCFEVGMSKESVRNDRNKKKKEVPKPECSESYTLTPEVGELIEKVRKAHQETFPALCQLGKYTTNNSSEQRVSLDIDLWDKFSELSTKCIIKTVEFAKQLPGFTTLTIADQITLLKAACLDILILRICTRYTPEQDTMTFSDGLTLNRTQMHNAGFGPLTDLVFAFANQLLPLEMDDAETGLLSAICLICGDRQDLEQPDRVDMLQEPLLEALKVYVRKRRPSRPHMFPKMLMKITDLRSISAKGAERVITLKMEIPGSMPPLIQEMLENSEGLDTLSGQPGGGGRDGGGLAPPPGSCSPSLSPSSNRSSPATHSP
Estrogen receptor (Homo sapiens), sequence (P03372 whole entry, looked up, the tested form may be a part): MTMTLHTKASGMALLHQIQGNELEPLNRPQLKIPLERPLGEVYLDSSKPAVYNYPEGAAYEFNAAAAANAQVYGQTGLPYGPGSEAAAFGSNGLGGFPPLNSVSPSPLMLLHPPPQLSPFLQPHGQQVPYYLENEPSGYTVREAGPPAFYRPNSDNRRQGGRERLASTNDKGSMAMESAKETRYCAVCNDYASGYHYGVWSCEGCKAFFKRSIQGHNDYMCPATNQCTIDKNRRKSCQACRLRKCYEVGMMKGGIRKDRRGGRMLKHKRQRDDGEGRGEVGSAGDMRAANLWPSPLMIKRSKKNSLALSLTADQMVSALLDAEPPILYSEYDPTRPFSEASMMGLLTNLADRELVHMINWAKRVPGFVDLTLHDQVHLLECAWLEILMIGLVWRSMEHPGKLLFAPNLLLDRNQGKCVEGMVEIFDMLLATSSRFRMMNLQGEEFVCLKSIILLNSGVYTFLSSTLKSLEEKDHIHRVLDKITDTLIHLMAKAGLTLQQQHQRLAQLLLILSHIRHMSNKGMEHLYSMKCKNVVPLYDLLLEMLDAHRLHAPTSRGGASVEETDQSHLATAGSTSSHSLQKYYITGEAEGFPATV

As for `CCCCCCCCCC/C=C/C1CC(=O)OC1=O` (centres undefined), the result in assay [1], in [2], in assay [3], in assay [4], in assay [5] and in assay [6] was inactive. The outcome in assay [7] is “inactive”; in assay [8], “inactive”; with Decorin, DCN (gene 1634), “inactive”; in assay [9], “inactive”; in [10], “inactive”.

In the case of `COC(OC)C(C)c1ccccc1` (centres undefined), the outcome in [11] was inactive.

As to `CCCCCC1CCCC(=O)O1` (centres undefined), the molecule was classed as inactive in assay [12], in [13] and in assay [14].

With `CC(=O)c1nccs1`, the AC50 – broadly, the concentration at which the activity in the assay is half-maximal – in [11] was 39.3 µM (active). In [13], the call was inactive.

Regarding `O=[N+]([O-])c1ccccc1C(F)(F)F`, the result in assay [12] and in assay [13] was inactive.

As to `O=C(CC(C(=O)OC1CCCCC1)S(=O)(=O)O)OC1CCCCC1` (centres undefined), in assay [15], the molecule was called inactive.

Regarding `CO[Si](CCCNCCN)(OC)OC`, the call in [12] and in assay [13] was inactive.

As to `Oc1cccc2ccccc12`, the molecule was classed as inactive in [15], in assay [16], in assay [1], in [3], in assay [4] and in assay [5]. The outcome in assay [6] is “inactive”; in [7], “inactive”; with Decorin, DCN (gene 1634), “inactive”; in assay [9] it was “inactive”; in assay [10] it was “inactive”. Moreover, the AC50 in assay [2] is 5.51 µM (active); in assay [8], 6.06 µM (active); with SERPINA7 (gene 6906), 4.58 µM (active); with TTR (gene 7276), 3.07 µM (active).

On to `O=[N+]([O-])c1ccc2nc[nH]c2c1`, for which the outcome in assay [11] was inactive.

As to `c1cc[c]([Bi]([c]2ccccc2)[c]2ccccc2)cc1`, the AC50 in [11] is 4.16 µM (active).

Consider `CCCCCC[C@@H](O)C/C=C\CCCCCCCC(=O)O`, for which the call in assay [15] was inactive. In addition, the half-maximal activity concentration (AC50) in the assay on SERPINA7 (gene 6906) is 41.4 µM (active); in the assay on TTR (gene 7276), 10.8 µM (active).

In the case of `CCOc1ccc2c(c1)C(C)CC(C)(C)N2` (centres undefined), the outcome in [13] was inactive.

`CCCc1c(OCCCCc2nn[nH]n2)ccc(C(C)=O)c1O`: the molecule was classed as inactive in assay [11].

Regarding `CC/C=C\CCO`, the molecule was called inactive in assay [15] and in assay [16].

Take `c1ccc2c(c1)Oc1ccccc1S2`: the AC50 in assay [11] is 27.9 µM (active).

As to `CC[N+](CC)(CC(=O)Nc1c(C)cccc1C)Cc1ccccc1`, the outcome in assay [1], in assay [2], in assay [3], in assay [4], in [5] and in [6] was inactive. Also, the outcome was “inactive” in assay [7]; “inactive” in assay [8]; “inactive” with Decorin, DCN (gene 1634); “inactive” in [9]; “inactive” in assay [10].

In the case of `CC[N+](CC)(CC(=O)Nc1c(C)cccc1C)Cc1ccccc1` (tested in a mixture with another compound), in [16], the call was inactive.
